From PubChem BioAssay (NCATS)
Values joined by “and” are separate entries in the source; they are usually repeats but may differ in a detail not shown here. Equal values may be shown once. Records with an inconclusive call do not appear. A number with no mark means an inactive call. Active and inactive are the calls of the source. Calls come from the whole dose curve; as a rule, active = well fitted curve in the direction sought with a large enough effect; inconclusive = small, poorly fitted or top-dose-only effect, or another doubt; inactive = no such curve, though single readings can be large; an effect the other way counts as inactive or inconclusive. Peptide text beside a SMILES is read from it.
% is set by controls: 0 for no effect and ±100 for the full control effect; potency is the fitted concentration of half-maximal effect.

Assay: qHTS Assay for Identifying Gametocytocidal Compounds (AID 743244);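 for max response: actives lower the fluorescent signal which means gametocytes are killed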
Settings: P. falciparum 3D7 stage III-V gametocytes, alamarBlue, 72 h; max response: hits give low values
How it was run: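 In this qHTS viability screen, late-stage 3D7 gametocytes are incubated with compound for 72 h, then with alamarBlue for 24 h; reduced resorufin fluorescence marks killing.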
With Cc1ccc(NC(=O)c2ccc(CN3CCN(C)CC3)cc2)cc1Nc1nccc(-c2cccnc2)n1 the Potency was 12.6 µM (active). With Nc1nc(Cl)nc2c1ncn2[C@H]1C[C@H](O)[C@@H](CO)O1 the max response was 30.7% and 5.06%. Cc1cccc(-c2[nH]ncc2-c2ccc3ncccc3n2)n1 gave a max response of -4.01%. Molecule Nc1ccc(S(N)(=O)=O)cc1 has a max response of 6.71%. In the case of COc1cc(Nc2c(C#N)cnc3cc(OCCCN4CCN(C)CC4)c(OC)cc23)c(Cl)cc1Cl, the Potency is reported as 3.55 µM (active). For CNC[C@H](O)c1ccc(O)c(O)c1, the max response was -9.4% and 18.5%. With CC(C)c1ccc2c(c1)c(SC(C)(C)C)c(CC(C)(C)C(=O)O)n2Cc1ccc(Cl)cc1 the max response was 14.3% and 21.6%. For Nc1cccc2c1CN(C1CCC(=O)NC1=O)C2=O (stereo unspecified), the max response was 12.8% and 1.91%. CCN(CCO)CCCC(C)Nc1ccnc2cc(Cl)ccc12 (stereo unspecified) showed a max response of -15.7%. For CCOC(=O)C1=C(O)C(=O)N(Cc2ccccc2)C1, the max response was 44.6%. With Cc1cc(O)c2c(c1)C(=O)c1cc(O)cc(O)c1C2=O the max response was 14.5%. With COC(=O)[C@H](Cc1ccccc1)NC(=O)[C@@H](N)CC(=O)O (H-Asp-Phe-OMe) the max response was 15.3% and 2.54%. Work on CS(=O)(=O)OCCCCOS(C)(=O)=O yielded a max response of 7.28%. In the case of Cc1ccc(C)c(OCCCC(C)(C)C(=O)O)c1, the max response is reported as 17.4%. In the case of CCc1nc(N)nc(N)c1-c1ccc(Cl)cc1, the max response is reported as 14.3%. In the case of COc1c2occc2cc2ccc(=O)oc12, the max response is reported as 12.3%. For CC(C)C[C@H](NC(=O)[C@H](Cc1ccccc1)NC(=O)c1cnccn1)B(O)O, the Potency was 118 nM (active) and 316 nM (active). For CCOC(=O)C(C)Oc1cccc2c(=O)n(CC(=O)Nc3ccc4c(c3)OCCO4)ccc12 (stereo unspecified), the max response was 9.26%. Work on N[C@@H](Cc1cc(I)c(Oc2cc(I)c(O)c(I)c2)c(I)c1)C(=O)O yielded a max response of 2.42%. Work on Oc1ccc(-c2nc(-c3ccc(F)cc3)c(-c3ccncc3)[nH]2)cc1 yielded a max response of 19.1%. Work on NS(=O)(=O)c1cc(C(=O)O)c(NCc2ccco2)cc1Cl yielded a max response of 3.33%. In the case of CCCc1cc(=O)[nH]c(=S)[nH]1, the max response is reported as 1.36%. For Cc1ccc(Nc2nccc(N(C)c3ccc4c(C)n(C)nc4c3)n2)cc1S(N)(=O)=O, the max response was 45.8%. For CC1(C)NC(=O)N(c2ccc([N+](=O)[O-])c(C(F)(F)F)c2)C1=O, the max response was 12.7% and -11.2%. O=c1c(O)c(-c2ccc(O)cc2O)oc2cc(O)cc(O)c12 gave a max response of 11.7%. For C[C@@H](N)C1CCC(C(=O)Nc2ccncc2)CC1 (stereo partly specified), the max response was -0.932% and 18%. c1ccc2[nH]c(-c3cscn3)nc2c1 gave a max response of 16.1%. In the case of CCCCC(CC)COC(=O)C(C#N)=C(c1ccccc1)c1ccccc1 (stereo unspecified), the max response is reported as 17.2%. With CN(C)c1ccc2nc3ccc(=[N+](C)C)cc-3sc2c1 the Potency was 166 nM (active) and 303 nM (active). Cc1cccc(C#Cc2ccccc2)n1 showed a max response of 7.87%. COc1cc(OC)c(C(=O)CCCN2CCCC2)c(OC)c1 gave a max response of 4.14%. With S=c1nc[nH]c2nc[nH]c12 the max response was 21.9% and -4.09%.

Assay: qHTS assay for cell viability of HEK293 cells (AID 743288); note: nearly all actives have a fitted effect of over 50% in size
Settings: ATP luminescence (CellTiter-Glo), 18 h; max response: hits give low values
How it was run: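 The Tox21 protocol used parental HEK293 cells treated for 18 h at 37 C with compounds delivered by pintool; ATP-coupled luminescence after 30 min at room temperature gave viability.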
In the case of Nc1nc(Cl)nc2c1ncn2[C@H]1C[C@H](O)[C@@H](CO)O1, the max response is reported as -15%. In the case of Nc1ccc(S(N)(=O)=O)cc1, the max response is reported as -1.9%. Molecule CNC[C@H](O)c1ccc(O)c(O)c1 has a max response of -7.6%. In the case of CC(=O)Nc1ccc(O)cc1, the max response is reported as -9.69% and -0.289%. For Cc1cc(O)c2c(c1)C(=O)c1cc(O)cc(O)c1C2=O, the Potency was 44.7 µM (active). In the case of COC(=O)[C@H](Cc1ccccc1)NC(=O)[C@@H](N)CC(=O)O (H-Asp-Phe-OMe), the max response is reported as -2.43% and -2.64%. In the case of CS(=O)(=O)OCCCCOS(C)(=O)=O, the max response is reported as -9.44% and 3.38% and -6.4%. In the case of Cc1ccc(C)c(OCCCC(C)(C)C(=O)O)c1, the max response is reported as -0.77% and -7.02%. For CCc1nc(N)nc(N)c1-c1ccc(Cl)cc1, the Potency was 10 µM (active) and 12.6 µM (active). With COc1c2occc2cc2ccc(=O)oc12 the max response was 1.56% and -7.55%. N[C@@H](Cc1cc(I)c(Oc2cc(I)c(O)c(I)c2)c(I)c1)C(=O)O showed a max response of -6.73%. For NS(=O)(=O)c1cc(C(=O)O)c(NCc2ccco2)cc1Cl, the max response was 5.51% and -8.33%. In the case of CCCc1cc(=O)[nH]c(=S)[nH]1, the max response is reported as -1.41% and 0.952%. CC1(C)NC(=O)N(c2ccc([N+](=O)[O-])c(C(F)(F)F)c2)C1=O showed a max response of -18.9%. In the case of O=c1c(O)c(-c2ccc(O)cc2O)oc2cc(O)cc(O)c12, the max response is reported as -9.35%. With c1ccc2[nH]c(-c3cscn3)nc2c1 the max response was -17.6% and -12.7%. For CCCCC(CC)COC(=O)C(C#N)=C(c1ccccc1)c1ccccc1 (stereo unspecified), the max response was -27.9%. For CN(C)c1ccc2nc3ccc(=[N+](C)C)cc-3sc2c1, the Potency was 11.2 µM (active). Molecule COc1cc(OC)c(C(=O)CCCN2CCCC2)c(OC)c1 has a max response of -5.06%.
